In PubChem BioAssay (Tox21) one finds Potency data, which are given here for 15 compounds.

Test [1] is described as follows: qHTS assay to identify aromatase inhibitors - cell viability counter screen (AID 743084).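 Also: cells stimulated with testosterone during compound exposure; nearly all actives have a fitted effect of over 55% in size.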 Also: potency is read from the fitted curve at half-maximal effect.
The target in test [2] is Aryl hydrocarbon receptor (Homo sapiens) (UniProt P35869). The test is described as follows: qHTS assay to identify small molecule that activate the aryl hydrocarbon receptor (AhR) signaling pathway (AID 743085). Also: nearly all actives have a fitted effect of over 15% in size. Also: potency is read from the fitted curve at half-maximal effect.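 As to activation: HG2L7.5c1 human HepG2 liver cells with stably integrated DRE-driven firefly reporter; series mostly up to about 70 µM.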 A digest of the protocol:
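HepG2 cells (HG2L7.5c1) stably carrying a firefly luciferase reporter driven by 20 dioxin responsive elements were exposed to compound for 24 h at 37C after a 5 h settling period; luminescence rise (ONE-Glo) indicated activation.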

The nature of test [3]: qHTS assay to identify small molecule that activate the aryl hydrocarbon receptor (AhR) signaling pathway - cell viability counter screen (AID 743086). Also: nearly all actives have a fitted effect of over 45% in size. Also: potency is read from the fitted curve at half-maximal effect. A digest of the protocol:
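HepG2-AhR-luc (HG2L7.5c1) cells, 4000/well, treated 24 h at 37 C with compound; viability measured as CellTiter-Fluor fluorescence after 30 min in the same wells as the luciferase read.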

Test [4] can be described thus: qHTS assay to identify small molecule antagonists of the peroxisome proliferator-activated receptor gamma (PPARg) signaling pathway - cell viability counter screen (AID 743194). Also: nearly all actives have a fitted effect of over 55% in size. Also: potency is read from the fitted curve at half-maximal effect. To be noted: Potency: co-treated with 50 nM rosiglitazone unless noted. An outline of the steps:
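Cytotoxicity counter screen in PPARg-bla HEK293H cells, same wells as reporter assay. Compounds plus 50 nM rosiglitazone (final) for 17 h at 37 C, then viability read by CellTiter-Glo luminescence.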

Test [5] in a line: qHTS assay for small molecule agonists of the antioxidant response element (ARE) signaling pathway - cell viability counter screen (AID 743203; calls by dose curve; also: nearly all actives have a fitted effect of over 55% in size). An outline of the steps: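 ARE-bla HepG2 cells were plated, rested 5 h at 37C/5% CO2, then exposed to compounds in DMSO for 16 h. Viability was read as CellTiter-Glo luminescence after 30 min at room temperature, in the same wells as the ARE screen.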

Test [6] can be described thus: qHTS assay for small molecule activators of the heat shock response signaling pathway - cell viability counter screen (AID 743209). Also: nearly all actives have a fitted effect of over 50% in size. Also: potency is read from the fitted curve at half-maximal effect. A digest of the protocol: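 HSE-bla HeLa cells plated overnight, then exposed to Tox21 compounds (23 nL in DMSO) for 5 h at 37 C. After the bla reporter read, CellTiter-Glo was added in the same wells and luminescence read after 30 min at room temperature.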

The nature of test [7]: qHTS assay for small molecule activators of the heat shock response signaling pathway (AID 743210; active = well fitted activation curve with a large enough effect in the signal ratio in the repeat runs, with a control signal flat, not every such curve was filed as active; the % refers to the signal ratio;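 also: HeLa cells with beta-lactamase reporter driven by heat shock elements; series mostly up to about 63 µM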). An outline of the steps: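 Quantitative high-throughput format using an engineered HeLa line in which heat shock response elements drive beta-lactamase; after 5 h with compound, cells received a B/G FRET substrate and fluorescence was read.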
Test [8] addresses Peroxisome proliferator-activated receptor gamma (Homo sapiens) (UniProt P37231). The test is described as follows: qHTS assay to identify small molecule agonists of the peroxisome proliferator-activated receptor gamma (PPARg) signaling pathway (AID 743094; active = well fitted activation curve with a large enough effect in the signal ratio in the repeat runs, not every such curve was filed as active; the % refers to the signal ratio). An outline of the steps: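 GeneBLAzer PPARg UAS-bla HEK293H cells were plated, rested 5 h, then exposed to compounds for 17 h at 37C. Beta-lactamase activity was read by LiveBLAzer B/G FRET substrate fluorescence after 1 h at room temperature.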

Test [9] has the same target. The test is described as follows: qHTS assay to identify small molecule antagonists of the peroxisome proliferator-activated receptor gamma (PPARg) signaling pathway (AID 743191; calls by dose curve; also: series mostly up to about 63 µM; nearly all actives have a fitted effect of over 30% in size). An outline of the steps:
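GeneBLAzer PPARg UAS-bla HEK293H cells, 5 h post-plating, exposed to compounds 17 h at 37C. LiveBLAzer B/G FRET substrate added for 1 h at room temperature; beta-lactamase reporter read by fluorescence intensity.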

Test [10] in a line: qHTS assay for small molecule agonists of the antioxidant response element (ARE) signaling pathway (AID 743202; active = well fitted activation curve with a large enough effect in the signal ratio in the repeat runs, not every such curve was filed as active; the % refers to the signal ratio). An outline of the steps: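 Agonist mode reporter screen: HepG2 cells with ARE-controlled beta-lactamase are incubated with test compounds for 16 h at 37 C, and beta-lactamase activity is measured as fluorescence of cleaved B/G FRET substrate.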

Inconclusive results are not listed. The source made the active and inactive calls. Unless noted, calls follow the shape of the dose curve; as a rule, active = well fitted curve in the direction sought with a large enough effect in the repeat runs; inconclusive = weak or mixed curves; inactive = no such curve, though single readings can be large; an effect the other way counts as inactive or inconclusive.

Aryl hydrocarbon receptor (Homo sapiens), sequence (P35869 whole entry, looked up): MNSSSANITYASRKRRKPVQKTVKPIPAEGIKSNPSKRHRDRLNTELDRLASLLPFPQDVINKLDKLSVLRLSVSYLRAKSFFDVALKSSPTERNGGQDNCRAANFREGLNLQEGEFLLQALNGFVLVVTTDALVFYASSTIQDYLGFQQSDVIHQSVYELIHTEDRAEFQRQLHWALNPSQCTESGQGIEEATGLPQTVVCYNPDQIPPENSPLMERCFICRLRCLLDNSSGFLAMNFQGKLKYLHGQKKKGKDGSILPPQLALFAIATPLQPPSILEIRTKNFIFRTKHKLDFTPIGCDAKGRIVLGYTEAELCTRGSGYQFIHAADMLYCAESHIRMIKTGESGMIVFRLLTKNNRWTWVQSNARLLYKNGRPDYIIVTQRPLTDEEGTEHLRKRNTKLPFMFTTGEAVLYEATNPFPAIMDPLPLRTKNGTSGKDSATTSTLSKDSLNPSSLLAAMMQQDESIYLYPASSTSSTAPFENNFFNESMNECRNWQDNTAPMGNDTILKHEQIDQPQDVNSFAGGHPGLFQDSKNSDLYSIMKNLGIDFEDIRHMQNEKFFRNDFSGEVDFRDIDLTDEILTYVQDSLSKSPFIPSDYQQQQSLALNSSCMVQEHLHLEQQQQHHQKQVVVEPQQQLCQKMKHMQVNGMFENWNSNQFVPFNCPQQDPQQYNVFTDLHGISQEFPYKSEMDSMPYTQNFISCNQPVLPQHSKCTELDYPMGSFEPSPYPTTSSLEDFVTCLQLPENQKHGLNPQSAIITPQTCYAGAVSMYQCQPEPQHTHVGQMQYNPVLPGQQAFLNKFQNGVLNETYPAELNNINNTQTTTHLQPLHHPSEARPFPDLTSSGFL
Peroxisome proliferator-activated receptor gamma (Homo sapiens), sequence (P37231 whole entry, looked up): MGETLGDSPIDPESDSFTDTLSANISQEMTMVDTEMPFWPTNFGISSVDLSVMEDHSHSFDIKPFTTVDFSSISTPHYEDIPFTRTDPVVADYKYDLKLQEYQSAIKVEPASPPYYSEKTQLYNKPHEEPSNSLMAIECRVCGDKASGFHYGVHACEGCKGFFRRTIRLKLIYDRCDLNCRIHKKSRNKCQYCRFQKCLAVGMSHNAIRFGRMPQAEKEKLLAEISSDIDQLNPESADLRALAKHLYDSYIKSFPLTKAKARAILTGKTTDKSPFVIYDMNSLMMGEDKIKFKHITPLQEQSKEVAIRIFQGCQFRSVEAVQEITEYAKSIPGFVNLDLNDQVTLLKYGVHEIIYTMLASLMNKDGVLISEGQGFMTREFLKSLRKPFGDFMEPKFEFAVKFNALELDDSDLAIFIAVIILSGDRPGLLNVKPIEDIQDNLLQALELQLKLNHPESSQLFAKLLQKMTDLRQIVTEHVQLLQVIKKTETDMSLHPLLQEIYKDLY

For `Cc1nn(-c2cc(NS(C)(=O)=O)c(Cl)cc2Cl)c(=O)n1C(F)F`, the Potency result in [1], in [2], in test [3], in test [4], in test [5] and in test [6] was “inactive” throughout. In addition, the Potency entry in test [7] is “inactive”.

For `CC(C)c1c(CN(C)C(C)Cc2ccccc2)n(C)n(-c2ccccc2)c1=O` (stereo not drawn), the Potency result in [1], in [2], in [3], in test [5], in [6] and in test [7] was “inactive” throughout.

As for `O.O.O.O.O.O.O=S(=O)([O-])[O-].[Ni+2]`, the Potency result in test [1], in test [2], in [3], in [4] and in [6] was “inactive” in each case.

On to `CC(C)C(Nc1ccc(C(F)(F)F)cc1Cl)C(=O)OC(C#N)c1cccc(Oc2ccccc2)c1` (stereo not drawn), for which the Potency result in [1], in [2], in test [3], in test [4], in test [5] and in test [6] was “inactive” each time.

Take `C[N+]1(C)[C@@H]2CC[C@H]1CC(OC(=O)C(CO)c1ccccc1)C2` (stereo partly drawn): the Potency result in test [1], in test [2], in test [3], in test [4], in test [5] and in test [6] was “inactive” throughout. For the same compound, the Potency entry in [7] is “inactive”.

As for `CSC1=N[C@@](C)(c2ccccc2)C(=O)N1Nc1ccccc1`, the Potency result in [1], in test [2], in [3], in test [6] and in test [7] was “inactive” throughout.

For `COc1ccc2c(c1OC)C(=O)O[C@@H]2[C@H]1c2cc3c(cc2CCN1C)OCO3`, the Potency in [1] was 2.15 µM (active). Besides, the Potency entry in [2], in [8], in test [9], in test [10], in test [5] and in [6] was “inactive” throughout. Also, the Potency entry in test [7] was “inactive”.

`CC(=O)O.CC(=O)O.CC(=O)O.CC(=O)O.CC(=O)O.CC(=O)O.CC(=O)O.O.O.[Cr].[Cr].[Cr]`: the Potency result in [1], in [2], in [3], in test [4], in test [5] and in [6] was “inactive” each time.

Regarding `C=C(C)C(=O)[O][Sn]([CH2]CCC)([CH2]CCC)[CH2]CCC`, the Potency is 2.73 µM (active) in test [1], 2.73 µM (active) in test [3], 0.549 µM (active) in [4] and 1.1 µM (active) in [6]. Moreover, the Potency result in test [2] was “inactive”.

For `c1ccc2nc(N3CCNCC3)ccc2c1`, the Potency result in test [1], in [2], in [8], in [9], in [4] and in test [6] was “inactive” throughout. The Potency result in test [7] is “inactive”.

With `[Cl-].[Cl-].[Sn+2]`, the Potency result in [1], in test [2], in test [3], in [4], in test [5] and in test [6] was “inactive” in each case. Further, the Potency entry in test [7] is “inactive”.

For the compound `[Cl][Hg][c]1ccccc1`, the Potency in test [1] is 1.93 µM (active); in [3], 5.45 µM (active); in test [4], 0.776 µM (active); in test [6], 3.09 µM (active). Further, the Potency result in test [2] is “inactive”.

Regarding `CCN(CC)Cc1nccn1-c1ccc([N+](=O)[O-])cc1C(=O)c1ccccc1Cl`, the Potency entry in test [1], in [3], in test [4], in [5], in test [6] and in test [7] was “inactive” in each case.

Regarding `S=C=NCCc1ccccc1`, the Potency in test [2] was 54.6 µM (active); in test [6] it was 55.1 µM (active). Also, the Potency entry in [3], in test [8], in [9] and in test [4] was “inactive” in each case.

With `O=C(O)CCCCCCNC1c2ccccc2CCc2ccccc21`, the Potency entry in test [1], in [3], in test [4], in test [10], in test [5] and in test [6] was “inactive” throughout. In [7], the Potency result is “inactive”.
